Bioassay records as filed in PubChem BioAssay.
Pf growth 48h = inhibits P. falciparum growth in the first generation, 48 h | Potency, µM (titrated, usually from 28.7 µM), inactives show at the highest dose activity change, negative = inhibition, usual class: inhibitors | P. falciparum luciferase growth in erythrocytes, 48 h | 310,000 compounds, 5.9% hits; further: potency means the concentration at half of the fitted maximal effect; on the % scale 0 is the no-effect control and ±100 the full control effect
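Compounds are pin-transferred into medium, infected erythrocytes (2% hematocrit, 0.1% parasitemia final) are added, and plates sit one parasite generation at 37 C in 5% CO2. Detection reagent is then added and luminescence measured.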
HCV inh = inhibitors of hepatitis C virus infection; Huh7.5.1 HCVcc-Cre infection, luciferase reporter, 44 h; Potency, µM (series often up to 41.8 µM), for the others: at the top dose activity change, negative = inhibition, usual class: inhibitors; 340,000 compounds, 3.4% hits; AID 651820; further: potency means the concentration at half of the fitted maximal effect; on the % scale 0 is the no-effect control and ±100 the full control effect
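Cells (1,000/well) were plated 4 h before compound, then infected with HCVcc-Cre virus (~0.5 moi). After 44 h further culture, infection was read as luciferase luminescence following a 15 min substrate incubation at room temperature.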
Sm TGR block = blocks Schistosoma mansoni thioredoxin glutathione reductase; Q962Y6; purified TGR, DTNB reduction, TNB absorbance 405 nm; Potency, µM (doses to about 114 µM), for the others: at the highest dose activity change, negative = inhibition, hits mostly inhibitors; 360,000 compounds, 3% hits; further: potency means the concentration at half of the fitted maximal effect; on the % scale 0 is the no-effect control and ±100 the full control effect; nearly all actives have a fitted effect of over 60% in size
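First, TGR (20 nM dispensed) and NADPH were mixed with compound. Second, a 15 min room-temperature incubation followed. Third, further NADPH and then DTNB were added to start the reaction. Finally, TNB absorbance was monitored kinetically.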
HCMV inh = blocks human cytomegalovirus replication. AID 1259415. HFF cells, HCMV-luciferase reporter, 72 h; active compounds read low. 410,000 compounds, 4.5% hits. activity change, negative = inhibition, % at 57.5 µM; in the data active means activity change below about -60%; inconclusive means no clear call, values can overlap the other calls; inactive means above about -39%; further: on the % scale 0 is the no-effect control and ±100 the full control effect
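Two compound doses tested in HFFs infected with HCMV-luciferase, MOI 1 PFU/cell, 72 h at 37C. Lysate luminescence read with OneGlo; data normalized against buffer-only and 10uM Salinomycin inhibitor controls.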
SARS PLP yeast = blocks SARS-CoV papain-like protease in a yeast assay; Potency, µM (highest dose often 32.9 µM), inactives show at the highest dose activity, positive = growth rescue, actives largely listed as activators; 330,000 compounds, 0.19% hits; AID 485353; S. cerevisiae expressing SARS-CoV PLpro, growth rescue; calls by dose curve; further: potency means the concentration at half of the fitted maximal effect; 0% is about no effect; nearly all actives have a fitted effect of over 55% in size
Pf growth 96h = P. falciparum growth inhibition at 96 hour, primary screen for plastid delayed-death inhibitors | Potency, µM (highest dose often 28.7 µM), without a hit: at the highest dose activity change, negative = inhibition, usual class: inhibitors | 320,000 compounds, 6.9% hits | AID 504834 | P. falciparum luciferase reporter growth, 96 h; further: potency means the concentration at half of the fitted maximal effect; on the % scale 0 is the no-effect control and ±100 the full control effect
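Two-generation exposure (96 h) targets delayed-death phenotype. Reporter parasites carrying integrated firefly luciferase, in red cells at 2% hematocrit and 0.05% parasitemia final, kept at 37 C, 5% CO2; luminescence loss indicates inhibition.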
* hit, by the source's call; ? = inconclusive; · = not tested or not shown; [ ] = another dose, or the depositor's remark. A selection: hits, their analogues and other compounds. The true share with any hit is near 15%. Unless noted, the call rests on the fitted dose curve; in most records, active means well fitted curve in the direction sought with a large enough effect; inconclusive means small, poorly fitted or top-dose-only effect, or another doubt; inactive means no such curve, though single readings can be large; an effect the other way counts as inactive or inconclusive.

SMILES | Pf growth 48h | HCV inh | Sm TGR block | HCMV inh | SARS PLP yeast | Pf growth 96h
COc1ccc(CNCc2cc3c(C(C)(C)C)nn(-c4ccccc4)c3[nH]c2=O)cc1 | 0.83µM* | -1% | 38% | -32 | 1% | ·
O=c1[nH]c(=O)c2[nH]c(=S)n(-c3ccccc3)c2[nH]1 | · | 6% | · | -7 | · | ·
COc1ccc(Br)cc1CNC(=O)C1CCCN(S(=O)(=O)N2CCC(C)CC2)C1 (stereo unspecified) | · | · | · | -22 | · | ·
O=[N+]([O-])c1ccc(-c2nnc(-c3ccccc3)c(NCCCO)n2)cc1 | ? | 8% | -1% | 46 | 18% | 5.2µM*
COc1ccc(NCc2cccnc2)cc1 | 14% | 23% | -1% | -86* | 0% | -21%
C1=CC(Cc2cncs2)c2ccccc21 (stereo unspecified) | -23% | ? | 50µM* | ? | -2% | ?
Cc1cc(OCC(=O)OCC(=O)NCC2CCCO2)ccc1Cl (stereo unspecified) | -6% | 7% | -3% | 0 | -7% | 3%
Cc1ccc(CNCc2cc3c(C(C)(C)C)nn(-c4ccccc4)c3[nH]c2=O)cc1 | 0.37µM* | 10µM* | -29% | ? | -14% | ·
COc1cccc(C(=O)N2CCN(C3CCN(Cc4ccccc4)CC3)CC2)c1OC | -7% | 15% | -9% | 0 | -1% | -12%
CCCOc1cccc(-c2cc(-c3n[nH]c(=S)n3CC)c3ccccc3n2)c1 | 10µM* | ? | 0% | 10 | 11% | 3.7µM*
COc1ccc(C(=O)NC2CCSc3ccccc32)cc1 (stereo unspecified) | -3% | -8% | 1% | 14 | 6% | 28%
O=C(NCc1ccc(F)cc1F)Nc1cnccc1C(F)(F)F | -2% | -5% | -1% | -68* | -1% | -9%
COc1ccc(N2CCN(C(=O)c3[nH]c(C(F)(F)F)nc3-c3ccccc3)CC2)cc1 | · | · | · | 5 | · | ·
O=Cc1ccccc1OCCN1CCCC1=O | 6% | 12% | 1% | -63* | 3% | -13%
Cc1ccc(/C=C2\SC(=S)N(CCC(=O)NNC(=O)c3ccccc3O)C2=O)cc1 | 30% | ? | -1% | ? | 3% | 10%
Cc1nccn1CCC(=O)NC1CC(C)(C)Cc2c1cnn2-c1ccccc1 (stereo unspecified) | · | · | · | -20 | · | ·
CC(=S)/C=C1\Sc2ccccc2N1C | ? | 2% | -23% | -23 | 12% | ?
CC(=O)c1ccc(NC(=O)CSc2nc(-c3ccccc3C)nc3c2c(=O)n(C)c(=O)n3C)cc1 | · | · | 50µM* | 10 | · | ·
Cc1ccc(Cn2c(SCCN3CCCCC3)nc3c2c(=O)n(C)c(=O)n3C)cc1 | -17% | 13µM* | 0% | -100* | 1% | ?
O=C(COC(=O)c1ccccc1C(=O)c1ccccc1)NCCc1ccccc1 | -5% | ? | 4% | -19 | -9% | ?
Cc1cc(C)n2nc(SCc3ccccc3F)nc2n1 | -1%[0.00184 µM] | -8% | -7% | 4 | -2% | 38%
Cc1cc(=O)oc2cc(OCC(=O)N3CCN(C(=O)C4COc5ccccc5O4)CC3)c(Cl)cc12 (stereo unspecified) | -15% | ? | 3% | 0 | 3% | 13µM*
COc1ccc(C(=O)C(C)OC(=O)COc2ccccc2)cc1 (stereo unspecified) | · | 8% | · | -20 | -2% | ·
Cc1ccc(Sc2ncccc2[N+](=O)[O-])cc1 | · | 11% | -7% | -19 | 5% | 30%
CN1CCCN(S(=O)(=O)c2ccc(Cl)c(Cl)c2)CC1 | -10% | -27% | -6% | -6 | 0% | 20%
Cc1cccc(CNc2ccc(C(CC(N)=O)NC(=O)c3cccc(Br)c3)cc2[N+](=O)[O-])c1 (stereo unspecified) | -8% | -14%[8.37 µM] | -29% | 1 | 8% | -10%
O=C(c1ccc(Cl)c(Cl)c1)N1CCC(=O)N(C(COCc2cccc(C(F)(F)F)c2)Cc2ccccc2)CC1 (stereo unspecified) | ? | 5%[8.37 µM] | -26% | 55 | -24% | 13µM*
